Results on nine compounds are retold here after PubChem BioAssay.

Assay [1] is described as follows: compound effects on lung adenocarcinoma cell viability – A549, calcein-AM fluorescence, 48 h, basal, profiling panel (AID 1162). Note: test concentration not given here. Conditions: higher = more signal.
A short description of assay [2]: compound effects on differentiated 3T3-L1 adipocyte viability – cell-based, 3T3-L1 adipocytes, calcein-AM fluorescence, 48 h, basal, profiling panel (AID 1163). Note: test concentration not given here. The following applies: 3T3-L1 adipocytes viability, higher = more signal.
Assay [3] can be described thus: compound effects on hepatocellular carcinoma cell viability – HepG2, calcein-AM fluorescence, 48 h, basal, profiling panel (AID 1164). Note: test concentration not given here. Conditions: higher = more signal.
Assay [4] in a line: compound effects on multiple myeloma cell viability – MM1S, calcein-AM fluorescence, 48 h, basal, profiling panel (AID 1165). Note: test concentration not given here. Conditions: higher = more signal.
Assay [5] can be described thus: calcein-AM signal in unstimulated myeloma cells – cell-based, calcein-AM fluorescence, 48 h, PK04 Diversity Set, profiling panel (AID 1166).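 Note: cells grown under basal conditions without added stimulus; test concentration not given here.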 Conditions: RPMI8226 myeloma viability, higher = more signal.
Assay [6] is described as follows: JC-1 mitochondrial signal, unstimulated HepG2 cells – cell-based, JC-1 fluorescence, 24 h, 100 nL compound, profiling panel (AID 1167). Note: test concentration not given here. The following applies: HepG2 mitochondrial potential, higher = more signal.
The nature of assay [7]: JC-1 mitochondrial signal, unstimulated adipocytes – cell-based, JC-1 fluorescence, 3T3-L1 adipocytes, 24 h, 100 nL compound, profiling panel (AID 1168). Note: test concentration not given here. Conditions: JC-1 mitochondrial fluorescence, higher = more signal, called active from +8 up or from −8 down.
Assay [8] is described as follows: JC-1 mitochondrial signal, unstimulated myeloma cells – cell-based, JC-1 fluorescence, RPMI8226, 24 h, 100 nL compound, profiling panel (AID 1169). Note: test concentration not given here. The following applies: JC-1 mitochondrial potential fluorescence, higher = more signal.
Assay [9] can be described thus: JC-1 mitochondrial signal, unstimulated MM1S myeloma – cell-based, JC-1 fluorescence, 24 h, 100 nL compound, profiling panel (AID 1170). Note: test concentration not given here. Conditions: MM1S mitochondrial potential, higher = more signal.
Assay [10] can be described thus: resazurin metabolic signal in A549 cells – cell-based, resazurin fluorescence, 24 h, PK04 Diversity Set, profiling panel (AID 1171). Note: test concentration not given here. Conditions: A549 viability, higher = more signal, called active from +8 up or from −8 down. A general note: The colour change of resazurin is a common sign of viable cells or microbes.
Assay [11] is described as follows: resazurin metabolic signal in HepG2 cells – cell-based, resazurin fluorescence, 24 h, PK04 Diversity Set, profiling panel (AID 1172). Note: test concentration not given here. Conditions: HepG2 viability, higher = more signal.
Assay [12] can be described thus: budding yeast growth changes without added modifier – OD600, strain BY4716, 24 h, basal condition, primary screen (AID 1173). The following applies: S. cerevisiae BY4716 growth, OD600, 24 h; higher = more signal, called active from +8 up or from −8 down.
A short description of assay [13]: viability profiling in MM1S myeloma cells – cell-based, resazurin fluorescence, basal, 24 h, PK04 Diversity Set, profiling panel (AID 1174). Note: test concentration not given here. The following applies: higher = more signal, called active from +8 up or from −8 down.
Assay [14] concerns the target Dihydroorotate dehydrogenase (quinone), mitochondrial (Plasmodium falciparum (isolate 3D7)) (UniProt Q08210). In words: inhibition of P. falciparum DHODH – biochemical, C-terminal His tag, absorbance 600 nm, primary screen (AID 1175).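 Note: recombinant parasite enzyme with a five histidine tag at its C terminus; test concentration not given here.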 Conditions: PfDHODH enzyme, DCIP absorbance 600 nm; higher = more signal, called active from +8 up or from −8 down.
Assay [15] can be described thus: inhibition of PAO1 biofilm formation – strain PAO1, LB-PBS medium, absorbance 600 nm, primary screen (AID 1176). Note: test concentration not given here. The following applies: P. aeruginosa PAO1 growth/biofilm, A600, 12 h; higher = more signal.
Assay [16] in a line: growth modulation of vineyard yeast isolate – strain RM11-1a, OD600, basal, 24 h, primary screen (AID 1177).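 Note: cultures grown under basal conditions with no added stressor; test concentration not given here.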 The following applies: S. cerevisiae RM11-1a growth, OD600, 24 h; higher = more signal, called active from +8 up or from −8 down.
Assay [17] is described as follows: growth of efflux-deficient E. coli DRC39 – strain DRC39, OD650, 24 h, E. coli filamentation inducers, primary screen (AID 1178).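 Note: growth measured as culture turbidity by optical density at 650 nm; test concentration not given here.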 The following applies: E. coli DRC39 acrAB, higher = more signal, called active from +8 up or from −8 down.
Assay [18] is described as follows: growth of efflux-deficient E. coli DRC39 – strain DRC39, OD650, 48 h, E. coli filamentation inducers, primary screen (AID 1179).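 Note: screen aims at cell division blockers that make cells filament.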 Conditions: E. coli DRC39 delta-acrAB growth, higher = more signal, called active from +8 up or from −8 down.
The nature of assay [19]: viability profiling in RPMI8226 myeloma cells – cell-based, resazurin fluorescence, basal, 24 h, PK04 Diversity Set, profiling panel (AID 1180).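 Note: RPMI8826 multiple myeloma cell line at 5000 cells per well; test concentration not given here.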 The following applies: higher = more signal.
Assay [20] deals with E3 ubiquitin-protein ligase XIAP (Homo sapiens) (UniProt P98170). In words: small molecules binding XIAP protein – biophysical, small-molecule microarray, fluorescence 635 nm, primary screen (AID 1181).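 Note: score merges 667 nm emission and signal to noise over triplicate slides.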 Conditions: higher = more signal.
E3 ubiquitin-protein ligase XIAP (Homo sapiens), sequence (P98170 whole entry, looked up): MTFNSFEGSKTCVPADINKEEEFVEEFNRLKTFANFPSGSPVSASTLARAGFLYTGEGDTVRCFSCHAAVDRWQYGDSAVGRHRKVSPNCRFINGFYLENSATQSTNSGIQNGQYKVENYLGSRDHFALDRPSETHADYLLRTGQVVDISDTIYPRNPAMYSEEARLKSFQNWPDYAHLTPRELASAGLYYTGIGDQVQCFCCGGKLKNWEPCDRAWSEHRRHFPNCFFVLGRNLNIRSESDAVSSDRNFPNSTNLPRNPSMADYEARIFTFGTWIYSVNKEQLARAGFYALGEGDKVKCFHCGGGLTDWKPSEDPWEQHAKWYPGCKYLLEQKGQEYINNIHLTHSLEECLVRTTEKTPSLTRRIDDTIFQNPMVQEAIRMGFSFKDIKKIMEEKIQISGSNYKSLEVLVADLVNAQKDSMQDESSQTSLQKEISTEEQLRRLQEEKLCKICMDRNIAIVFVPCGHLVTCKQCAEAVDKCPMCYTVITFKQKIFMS

The structures appear in SMILES notation. Calls of active or inactive are those of the source. Unless noted, the rule behind the calls is not given here.

Dihydroorotate dehydrogenase (quinone), mitochondrial (Plasmodium falciparum (isolate 3D7)), sequence (Q08210 whole entry, looked up): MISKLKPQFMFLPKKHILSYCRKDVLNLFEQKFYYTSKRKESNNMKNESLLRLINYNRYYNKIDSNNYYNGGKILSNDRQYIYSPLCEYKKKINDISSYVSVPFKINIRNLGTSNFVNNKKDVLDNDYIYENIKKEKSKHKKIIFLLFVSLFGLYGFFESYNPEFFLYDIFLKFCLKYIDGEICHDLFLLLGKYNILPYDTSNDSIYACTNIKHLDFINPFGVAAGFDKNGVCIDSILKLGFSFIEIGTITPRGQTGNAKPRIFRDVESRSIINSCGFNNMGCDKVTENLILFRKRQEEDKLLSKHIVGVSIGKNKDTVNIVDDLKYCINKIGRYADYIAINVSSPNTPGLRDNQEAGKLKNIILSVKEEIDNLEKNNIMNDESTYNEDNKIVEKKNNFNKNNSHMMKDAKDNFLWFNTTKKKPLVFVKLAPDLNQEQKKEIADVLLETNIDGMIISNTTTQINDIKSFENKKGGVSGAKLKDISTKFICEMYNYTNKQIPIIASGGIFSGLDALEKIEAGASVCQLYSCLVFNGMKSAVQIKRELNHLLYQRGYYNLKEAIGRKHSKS

As to `CCOC(=O)C1=C[C@@H](C(C)C)N(S(=O)(=O)c2ccc(C)cc2)[C@H]1c1ccc(C(C)C)cc1`, the z-score in [1] is 0.012; in assay [2] it was 0.256; in assay [3] it was -0.493; in [4], -0.955; in [5], -2.18; in assay [6] it was 7.47. The z-score in assay [7] is -0.0264 (inactive); in assay [8] it was -0.0684; in assay [9] it was -0.776; in assay [10] it was 3.1 (inactive); in [11] it was 0.346; in [12], 1.05 (inactive). Moreover, the z-score is 0.52 (inactive) in assay [13]; -0.281 (inactive) in assay [15]; 0.55 (inactive) in assay [16]; -0.558 (inactive) in assay [17]; 0.399 (inactive) in [18]; 0.548 in [19]. The composite z-score was -1.11 (inactive) in [14] and -0.192 in [20].

For the compound `CC(C)NC(=O)[C@@]1(Cc2ccccc2I)c2ccccc2C(=O)N(Cc2ccccc2)[C@H]1c1ccc(CO)cc1`, the z-score is -0.547 in [1]; -0.405 in [2]; -0.513 in assay [3]; 0.525 in assay [4]; -0.651 in [5]; 0.798 in assay [6]. In addition, the z-score in assay [7] was -1.19 (inactive); in assay [8], -0.638; in assay [9] it was -0.715; in assay [10], 1.29 (inactive); in assay [11], 0.255; in assay [12], -0.659 (inactive). Besides, the z-score in assay [13] was -0.329 (inactive); in assay [15], 0.972 (inactive); in assay [16], -0.0378 (inactive); in [17] it was -0.24 (inactive); in assay [18] it was -0.324 (inactive); in assay [19], -0.211. Besides, the composite z-score in assay [14] was 0.799 (inactive); in assay [20] it was -0.0023.

With `CN1CCC(CCCO)=CC1c1ccc(CN2CCCC2)cc1` (stereo not given), the z-score in assay [1] was -0.701; in assay [2], 0.143; in assay [3], -0.86; in [4], -0.52; in assay [5], 0.559; in assay [6], 0.217. Further, the z-score is -0.0668 (inactive) in assay [7]; -0.714 in assay [8]; 0.00742 in assay [9]; 0.819 (inactive) in assay [10]; 0.106 in assay [11]; -1.33 (inactive) in assay [12]. Moreover, the z-score in assay [13] was -0.202 (inactive); in assay [15] it was 0.661 (inactive); in [16], -0.0607 (inactive); in [17] it was 0.0543 (inactive); in [18] it was 0.201 (inactive); in assay [19], -0.304. Also, the results for the composite z-score in assay [14] and in assay [20] were -0.27 (inactive) and 0.194, respectively.

`CS(=O)(=O)CCOC(=O)C1=CC(CCCO)=CC(c2cccs2)N(Cc2cc3c(cc2Br)OCO3)C=C1C(=O)OCCS(C)(=O)=O` (stereo not given): the z-score in assay [1] is 1.55; in [2], 0.46; in assay [3], 0.392; in assay [4], -0.121; in [5], 0.377; in assay [6], 1.09. Moreover, the z-score in assay [7] was 0.252 (inactive); in assay [8] it was -0.308; in [9] it was -0.579; in [10], 0.885 (inactive); in [11] it was 1.13; in assay [12], -2.65 (inactive). Besides, the z-score in [13] is 0.209 (inactive); in assay [15] it was 0.142 (inactive); in [16], 0.379 (inactive); in assay [17], 0.571 (inactive); in assay [18] it was 0.503 (inactive); in [19] it was 0.0578. Further, the composite z-score was 0.359 (inactive) in assay [14] and 0.122 in assay [20].

Regarding `O=C1C2C=CC(C(O)c3cccs3)N(Nc3ccccc3F)C2C(=O)N1c1ccccc1` (stereo not given), the z-score in assay [1] was -0.543; in assay [2] it was 0.289; in assay [3] it was -0.901; in [4], 0.46; in assay [5] it was 0.167; in [6], -0.686. For the same compound, the z-score in [7] was 0.321 (inactive); in [8], 0.635; in assay [9], -0.947; in [10], 0.433 (inactive); in assay [11], 1.21; in assay [12], -1.3 (inactive). For the same compound, the z-score in assay [13] is 0.982 (inactive); in assay [15] it was 0.574 (inactive); in [16], -0.24 (inactive); in assay [17], -0.0052 (inactive); in assay [18], 1.05 (inactive); in [19], 0.562. In addition, the composite z-score in assay [14] was 0.609 (inactive); in assay [20], 0.33.

In the case of `COCCOC(=O)N1C(=O)[C@@]2(c3cc(C#CCCO)ccc31)[C@H](c1ccc(O)cc1)N1[C@H](c3ccccc3)[C@H](c3ccccc3)OC(=O)[C@H]1[C@@H]2C(N)=O`, the z-score was 0.111 in assay [1]; -0.0323 in assay [2]; 1.97 in assay [3]; 0.189 in assay [4]; -0.934 in assay [5]; -0.958 in assay [6]. Besides, the z-score in assay [7] was -1.44 (inactive); in [8], 0.057; in [9] it was -0.915; in [10], -0.322 (inactive); in [11] it was -0.231; in assay [12], 0.0254 (inactive). The z-score is -0.644 (inactive) in assay [13]; 0.911 (inactive) in [15]; 0.565 (inactive) in assay [16]; 0.145 (inactive) in assay [17]; 0.138 (inactive) in assay [18]; -1.08 in assay [19]. Moreover, the composite z-score in [14] was -0.294 (inactive); in [20] it was -0.0272.

With `COC(=O)C[C@H]1O[C@]2(C(=O)N(Cc3ccccc3)c3ccc(NC(C)=O)cc32)[C@@H](C)[C@@H]1[Si](C)(C)c1ccc(OC)cc1`, the z-score in assay [1] is -0.472; in assay [2] it was 1.73; in assay [3] it was 0.425; in assay [4], 0.0926; in assay [5], -2.57; in assay [6] it was 0.0504. Besides, the z-score in assay [7] is 1.73 (inactive); in assay [8], -0.0063; in [9], 0.402; in assay [10], -1.62 (inactive); in assay [11] it was -1.11; in assay [12] it was 0.457 (inactive). Further, the z-score in [13] is -1.33 (inactive); in [15], -0.602 (inactive); in [16], 0.952 (inactive); in assay [17], -0.871 (inactive); in [18], -0.69 (inactive); in [19], -0.681. Further, the composite z-score is 1.45 (inactive) in [14] and -0.227 in assay [20].

`[N-]=[N+]=NCc1ccccc1[C@@H]1OC(c2ccc(OCCCO)cc2)=N[C@]1(Cc1ccccc1N=[N+]=[N-])C(=O)NCc1ccccc1`: the z-score in assay [1] was 0.103; in assay [2], 0.0085; in [3] it was -0.829; in [4], -0.466; in [5] it was 0.22; in [6] it was 1.47. Moreover, the z-score in assay [7] is -0.385 (inactive); in assay [8] it was -0.749; in assay [9], -1.37; in [10], -0.234 (inactive); in [11], 0.206; in assay [12], 1.15 (inactive). The z-score in [13] is -0.0978 (inactive); in assay [15], 0.603 (inactive); in assay [16] it was 1.27 (inactive); in [17], -0.954 (inactive); in assay [18] it was -1.96 (inactive); in assay [19], -1.46. In addition, the composite z-score in [14] is 0.139 (inactive); in assay [20], 0.0852.

`CC(C)C(=C=CC[C@@H](O)c1ccccc1OCCO)C[C@@H](O)c1ccccn1`: the z-score was -0.158 in assay [1]; 0.0388 in [2]; -0.0925 in [3]; -0.757 in assay [4]; 0.0845 in [5]; -0.687 in assay [6]. In addition, the z-score in assay [7] was -0.425 (inactive); in assay [8], -0.0863; in assay [9] it was -0.0458; in assay [10], 0.248 (inactive); in assay [11], -0.347; in assay [12], -1.09 (inactive). Further, the z-score in assay [13] is 0.0716 (inactive); in assay [15], 0.142 (inactive); in [16], -0.435 (inactive); in assay [17], -0.749 (inactive); in assay [18] it was -0.628 (inactive); in assay [19] it was 0.221. The results for the composite z-score in assay [14] and in assay [20] were -9.29 (active) and 0.0709, respectively.
